Measured values published in the supplement of paper PMC6555819.

Assays:
Experiment in all cases: PBM binding z-score (relative to random genomic background probes); higher = stronger binding; sequences stand for … in GC…GCGATTGACAGCGTAGAATGAAGG
[1] = tested on: FXR:RXRa (NR concentration 270 nM, RXRa partner concentration 90 nM)
Procedure, shortened: (§1)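 Antibodies against each partner of ligand-free nuclear receptor dimers (one per run) detected binding on custom Agilent 4×180K protein-binding microarrays after 1 h incubation. The double-stranded probes had 34-nt variable regions carrying direct-repeat seeds, single-nucleotide variants, half-site ablations and random human genomic background sequences. Binding z-scores, from regression-normalized fluorescence, use the random background probes as reference.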

[2] = tested on: LXRa:RXRa (NR concentration 270 nM, RXRa partner concentration 90 nM)
Procedure, shortened: as §1

[3] = tested on: LXRa homodimer (NR concentration 270 nM)
Procedure, shortened: as §1

[4] = tested on: LXRb:RXRa (NR concentration 270 nM, RXRa partner concentration 90 nM)
Procedure, shortened: as §1

[5] = tested on: LXRb homodimer (NR concentration 270 nM)
Procedure, shortened: as §1

[6] = tested on: PPARa:RXRa (NR concentration 270 nM, RXRa partner concentration 90 nM)
Procedure, shortened: as §1

[7] = tested on: PPARg:RXRa (NR concentration 180 nM, RXRa partner concentration 90 nM)
Procedure, shortened: as §1

[8] = tested on: PPARg:RXRa 270nM:90nM, anti-RXR (NR concentration 270 nM, RXRa partner concentration 90 nM)
Procedure, shortened: as §1

[9] = tested on: PPARg:RXRa 30nM:10nM, anti-RXR (NR concentration 30 nM, RXRa partner concentration 10 nM)
Procedure, shortened: as §1

[10] = tested on: PPARg:RXRa 90nM:30nM, anti-RXR (NR concentration 90 nM, RXRa partner concentration 30 nM)
Procedure, shortened: as §1

[11] = tested on: PPARg:RXRa DBDmut IVT, anti-RXR (DBD mutation: RXRa K156A/R161A, NR concentration 270 nM, RXRa partner concentration 90 nM)
Procedure, shortened: as §1

[12] = tested on: PPARg:RXRa IVT, anti-PPARg (NR concentration 270 nM, RXRa partner concentration 90 nM)
Procedure, shortened: as §1

[13] = tested on: PPARg DBDmut:RXRa IVT, anti-PPARg (DBD mutation: PPARg1 K132A/R137A, NR concentration 270 nM, RXRa partner concentration 90 nM)
Procedure, shortened: as §1

[14] = tested on: PPARg DBDmut IVT, anti-PPARg (DBD mutation: PPARg1 K132A/R137A, NR concentration 270 nM)
Procedure, shortened: as §1

[15] = tested on: PPARg homodimer (NR concentration 180 nM)
Procedure, shortened: as §1

[16] = tested on: PXR:RXRa (NR concentration 270 nM, RXRa partner concentration 90 nM)
Procedure, shortened: as §1

[17] = tested on: PXR homodimer (NR concentration 270 nM)
Procedure, shortened: as §1

[18] = tested on: RARa:RXR (NR concentration 270 nM, RXRa partner concentration 90 nM)
Procedure, shortened: as §1

[19] = tested on: RARa homodimer (NR concentration 270 nM)
Procedure, shortened: as §1

[20] = tested on: RARb:RXRa (NR concentration 270 nM, RXRa partner concentration 90 nM)
Procedure, shortened: as §1

Sequence	PBM binding z-score [1]	PBM binding z-score [2]	PBM binding z-score [3]	PBM binding z-score [4]	PBM binding z-score [5]	PBM binding z-score [6]	PBM binding z-score [7]	PBM binding z-score [8]	PBM binding z-score [9]	PBM binding z-score [10]	PBM binding z-score [11]	PBM binding z-score [12]	PBM binding z-score [13]	PBM binding z-score [14]	PBM binding z-score [15]	PBM binding z-score [16]	PBM binding z-score [17]	PBM binding z-score [18]	PBM binding z-score [19]	PBM binding z-score [20]
TCTATTAGTTGACTAGGGCAACCGAAACAGCGGA	0.843	0.805	-0.0763	0.429	0.447	1.45	0.971	2.37	3.68	3.07	3.04	3.38	0.37	0.987	1	0.491	0.269	0.566	0.68	0.994
GCTAGTTGGTCAGTAAAAGCTCACACACCGGTCG	-0.135	-0.249	-0.0683	-0.56	-0.539	-0.386	0.13	-0.0391	-0.355	-0.193	0.623	-0.0359	-1.02	-0.165	-0.00408	-0.622	-0.0329	-0.419	0.154	0.596
CTCGAAAGGTCGTGCTCAGGTTAGTATACCAAAC	5.58	4.22	0.511	3.78	0.719	5.12	2.57	3.75	0.966	2.37	0.848	1.77	0.0664	0.423	2.46	3.94	0.392	4.55	0.346	4.09
AGTCAAAGTTCATCTAGGTAACGCAAGATATGCT	6.85	5.91	4.93	3.61	1.83	4.83	6.39	6.35	3.58	5.58	0.815	4.11	1.46	1.49	3.03	5.12	6.5	3.76	1.42	5.03
TCTAGTTGGTCACGGAGGTCATACACGACGGGTA	3.53	3.79	3.37	3.52	0.955	3.92	3.08	3.93	3.65	3.86	2.41	3.69	1.98	1.06	2.96	4.57	2.33	4.38	1.78	3.59
GCTGCTAGGTCCACTGATGGTCAGCTAAAGCTCG	-0.489	-0.3	-0.698	-0.586	-0.746	-0.509	-0.592	-0.813	-0.963	-0.946	0.0704	-0.423	-1.19	-1.02	-1.01	-0.525	-1.03	-0.598	-1.55	0.403
TCTTGTAGATCAAGCAGGTTAATAAAGCCTGAGT	0.189	0.118	-0.263	0.262	-0.449	0.639	-0.267	0.922	2.43	1.6	1.48	0.498	-0.163	0.466	0.27	0.447	0.326	0.406	0.125	-0.0389
TGAATCAGGTTATAAGATCAGGGAACGTTGCAAA	0.101	0.162	-0.396	0.0988	-0.425	0.709	0.475	0.863	0.155	0.477	0.57	1.03	1.01	0.775	2.15e-05	-0.146	-0.197	-0.101	0.428	0.25
